Screens deposited in PubChem by National Center for Advancing Translational Sciences (NCATS).
Shown are actives, neighbours in structure and some others; about 12% of the full set was active somewhere.
Sfp PPTase inh: Sfp phosphopantetheinyl transferase inhibition; Q9F4F7; Potency, µM, for inactives: largest response in the series, negative = inhibition, most hits filed as inhibitors; hit rate 3.5% among 310,000; Biochemical Sfp PPTase activity, qHTS;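 also: the enzyme is Sfp with the accession as filed and its product quenches rhodamine fluorescence; 0% = enzyme reaction without inhibitor and -100% = no enzyme wells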
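Fluorescence-quenching assay with 15 nM Sfp, 5 uM rhodamine-CoA and 12.5 uM BHQ-2-labelled ybbR peptide in pH 7.6 Hepes/MgCl2 buffer. Enzyme was pre-incubated with compound for 15 min at room temperature. Rate was taken from the 30-min fluorescence change (525/598 nm).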
HP1b binding inh: blocks HP1-beta chromodomain binding to methylated histone tails; P83916; AlphaScreen HP1-beta / biotin-H3K9me3 peptide binding; Potency, µM (top dose mostly 114 µM), for the others: at the top dose activity change, negative = inhibition, hits mostly inhibitors; hit rate 0.56% among 390,000; AID 540317; also: nearly all actives have a fitted effect of over 70% in size
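AlphaScreen: HP1-beta (50 nM) preformed 30 min with biotin-H3(1-18)K9me3 peptide (50 nM) in PBS pH 7.4, 0.01% Tween-20. Compound added for 30 min at RT, then streptavidin donor/nickel chelate acceptor beads (10 ug/mL) for 30 min.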
G9a inh: G9a (human) methyltransferase inhibition. G9a H3K9 monomethylation, AlphaScreen, 2 h. Potency, µM (highest dose often 102 µM), for the others: at the top dose activity, negative = inhibition, hits mostly inhibitors. hit rate 8.8% among 350,000; also: % is scaled to controls: 0 for no effect and ±100 for the full control effect; nearly all actives have a fitted effect of over 75% in size
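G9a (20 nM) preincubated 15 min RT with compounds, then 500 nM biotinylated H3K9 peptide and 20 uM SAM added; 2 h RT reaction. Monomethyl-H3K9 product detected by AlphaScreen with anti-H3K9me1 antibody, streptavidin donor and anti-rabbit IgG acceptor beads.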
BAZ2B inh: BAZ2B (human) inhibition | AlphaScreen BAZ2B-H3K14Ac peptide displacement | Potency, µM (series often up to 114 µM), without a hit: top-dose activity change, negative = inhibition, usual class: inhibitors | AID 504333 | Q9UIF8 | hit rate 4.4% among 360,000; also: % is scaled to controls: 0 for no effect and ±100 for the full control effect; nearly all actives have a fitted effect of over 60% in size
Target sequence (Q9UIF8 whole entry, looked up): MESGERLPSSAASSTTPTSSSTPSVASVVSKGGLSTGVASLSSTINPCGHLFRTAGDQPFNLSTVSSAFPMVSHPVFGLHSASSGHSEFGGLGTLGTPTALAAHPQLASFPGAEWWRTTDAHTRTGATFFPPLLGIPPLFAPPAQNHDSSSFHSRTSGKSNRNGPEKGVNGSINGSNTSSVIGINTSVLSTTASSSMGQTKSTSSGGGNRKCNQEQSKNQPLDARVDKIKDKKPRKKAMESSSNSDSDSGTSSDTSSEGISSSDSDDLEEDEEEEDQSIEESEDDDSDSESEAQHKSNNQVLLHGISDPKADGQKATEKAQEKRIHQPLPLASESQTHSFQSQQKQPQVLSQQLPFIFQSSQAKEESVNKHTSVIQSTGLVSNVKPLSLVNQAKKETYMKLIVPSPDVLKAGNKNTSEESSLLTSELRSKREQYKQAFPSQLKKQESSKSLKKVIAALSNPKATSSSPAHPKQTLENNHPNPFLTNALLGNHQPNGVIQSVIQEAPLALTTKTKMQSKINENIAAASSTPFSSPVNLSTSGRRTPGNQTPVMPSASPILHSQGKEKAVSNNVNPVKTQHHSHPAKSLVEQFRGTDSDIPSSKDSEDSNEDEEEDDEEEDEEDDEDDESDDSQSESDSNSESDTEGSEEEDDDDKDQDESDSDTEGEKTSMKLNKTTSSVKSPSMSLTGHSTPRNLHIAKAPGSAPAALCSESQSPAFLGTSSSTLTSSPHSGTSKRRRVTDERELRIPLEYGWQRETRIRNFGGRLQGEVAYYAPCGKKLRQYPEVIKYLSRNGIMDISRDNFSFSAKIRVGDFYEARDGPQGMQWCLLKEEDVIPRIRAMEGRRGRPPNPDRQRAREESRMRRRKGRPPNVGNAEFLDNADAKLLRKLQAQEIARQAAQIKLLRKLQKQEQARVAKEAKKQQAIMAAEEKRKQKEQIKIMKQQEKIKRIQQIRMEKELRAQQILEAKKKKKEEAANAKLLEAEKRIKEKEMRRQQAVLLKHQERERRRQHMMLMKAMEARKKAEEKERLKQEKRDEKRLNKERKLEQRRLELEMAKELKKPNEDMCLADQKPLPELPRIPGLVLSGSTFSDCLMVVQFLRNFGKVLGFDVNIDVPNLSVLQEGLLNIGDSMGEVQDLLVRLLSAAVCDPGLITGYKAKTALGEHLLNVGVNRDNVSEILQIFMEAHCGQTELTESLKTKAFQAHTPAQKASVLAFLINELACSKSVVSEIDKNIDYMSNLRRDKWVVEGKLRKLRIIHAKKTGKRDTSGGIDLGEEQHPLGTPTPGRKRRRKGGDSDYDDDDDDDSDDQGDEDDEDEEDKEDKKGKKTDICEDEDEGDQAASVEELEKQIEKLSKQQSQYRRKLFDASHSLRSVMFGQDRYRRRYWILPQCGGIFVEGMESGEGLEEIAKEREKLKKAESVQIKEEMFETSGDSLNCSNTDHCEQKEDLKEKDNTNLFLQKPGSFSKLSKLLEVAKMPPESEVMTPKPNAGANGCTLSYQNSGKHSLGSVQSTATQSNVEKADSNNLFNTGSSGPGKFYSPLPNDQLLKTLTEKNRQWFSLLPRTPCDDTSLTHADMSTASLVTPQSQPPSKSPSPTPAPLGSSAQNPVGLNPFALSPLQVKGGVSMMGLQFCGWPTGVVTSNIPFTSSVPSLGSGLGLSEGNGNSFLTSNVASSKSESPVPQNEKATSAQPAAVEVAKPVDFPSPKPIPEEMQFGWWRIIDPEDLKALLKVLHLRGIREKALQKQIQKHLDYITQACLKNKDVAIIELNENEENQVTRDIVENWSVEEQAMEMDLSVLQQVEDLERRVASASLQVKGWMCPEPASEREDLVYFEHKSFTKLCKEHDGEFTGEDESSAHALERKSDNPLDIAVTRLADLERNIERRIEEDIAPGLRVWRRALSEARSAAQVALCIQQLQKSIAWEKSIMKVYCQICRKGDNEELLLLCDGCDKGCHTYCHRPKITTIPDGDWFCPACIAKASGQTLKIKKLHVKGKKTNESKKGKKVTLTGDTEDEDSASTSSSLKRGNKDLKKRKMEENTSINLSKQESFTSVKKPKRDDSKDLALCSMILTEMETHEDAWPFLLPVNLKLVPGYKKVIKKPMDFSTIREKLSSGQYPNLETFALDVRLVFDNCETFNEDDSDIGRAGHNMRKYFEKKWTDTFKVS
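AlphaScreen displacement of biotin-H3(5-23)K14Ac peptide (50 nM final) from BAZ2B (50 nM final) in PBS pH 7.4, 0.01% Tween-20; complex preformed 30 min RT, then compounds (top 110 uM) 30 min RT, beads 20 min dark.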
JMJD2A Tudor: inhibitors of human JMJD2A Tudor domain. Potency, µM (doses to about 114 µM), for inactives: top-dose activity change, negative = inhibition, actives largely listed as inhibitors. O75164. AlphaScreen JMJD2A-Tudor / H3K4me3 peptide binding. hit rate 4.4% among 390,000; also: % is scaled to controls: 0 for no effect and ±100 for the full control effect; nearly all actives have a fitted effect of over 50% in size
Starred values were filed as active, the others as inactive; ? = inconclusive; nt = no result given; ! = a repeat was not active; [ ] = dose if it differs, or a comment. Calls follow the shape of the dose curve; as a rule, active = well fitted curve in the direction sought with a large enough effect; inconclusive = small, poorly fitted or top-dose-only effect, or another doubt; inactive = no such curve, though single readings can be large; an effect the other way counts as inactive or inconclusive. Potency is read from the fitted curve at half-maximal effect.

SMILES	Sfp PPTase inh	HP1b binding inh	G9a inh	BAZ2B inh	JMJD2A Tudor
Cc1ccc(CCNC(=O)CCCc2nnc3n(C)c(=O)c4sccc4n23)cc1	nt	20.2%	7.4%[59 µM]	0.7%	-15.0%
CN(C)/C=C1\NC(=S)N(c2ccc(Cl)cc2)C1=O	31.6µM*	?	5.62µM*	?	44.7µM*
O=C1c2[nH]nc(-c3ccccc3O)c2C(c2ccc(Cl)cc2)N1Cc1ccco1 (stereo unspecified)	nt	-33.2%	1.6%[59 µM]	?	?
Cc1nc(Cl)cc(N/N=C/c2ccc(O)cc2O)n1	7.0%	38.5%	?	35.5µM*	?
CCCN1CCN(c2ncnc3sc(C(=O)Nc4c(C)cc(C)cc4C)c(C)c23)CC1	nt	34.4%	-18.2%[12.7 µM]	-14.9%	-7.3%
CCC1CN(C(=O)Nc2cccc3c2CCCC3)c2cc(Cl)ccc2O1 (stereo unspecified)	nt	66.7%	7.0%[59 µM]	42.9%	35.9%
Cc1cc(O)c(/C=N/Nc2ccccc2)c(=O)o1	17.8µM*	2.6%	?	?	8.91µM*
COc1cccc(C2C=C(c3ccc(OC)cc3OC)Nc3nnnn32)c1 (stereo unspecified)	-12.3%	82.9%	44.7µM*	-1.3%	12.3%
NC(=O)C[C@H]1NC(=O)[C@H](CCC(=O)O)NC(=O)c2cc([N+](=O)[O-])cc(I)c2NCCC[C@@H](C(N)=O)NC1=O	1.5%	40.7%	44.7µM*	?	-19.3%
O=C(N/N=C/c1ccc(O)cc1O)C(=O)N/N=C/c1ccc(O)cc1O	15.5%	-6.8%	28.0%[59 µM]	35.5µM*	2.51µM*
COc1ccc(CCNC(=O)CSc2nnc(Cc3csc(N)n3)n2C)cc1OC	-6.1%	26.3%	22.9%[59 µM]	22.4µM*	50.1µM*
CCN(CC)C(=O)c1ccc2c(c1)N(Cc1c(F)cccc1Cl)C(=O)c1ccccc1S2	nt	23.3%	-18.3%[59 µM]	nt	-21.7%
COc1cccc(-c2nnc(SCC(=O)Nc3cc(C)on3)n2C)c1	19.2%	16.6%	50.1µM*	-1.6%	-4.2%
COC(=O)c1[nH]c2cc(C)ccc2c1NC(=O)CN1CCCc2ccccc21	?	12.2%	?	44.7µM*	?
CCc1ccc(NC(=O)c2sc3nc(C)c(Cl)c(C)c3c2N)cc1	nt	68.0%	-30.0%[59 µM]	-28.3%	-1.5%
CN1CCN(C2=Cc3cc(Cl)ccc3Sc3cc(F)ccc32)CC1	1.0%	-45.6%	12.6µM*	22.4µM*	56.2µM*
COc1ccccc1/C=C1/C(=O)N(c2ccccc2)N=C1C	-4.4%	-19.2%[57 µM]	?	?	?
O=C(CSc1n[nH]c(-c2ccc(Br)cc2)n1)NC1CCCC1	nt	40.5%	nt	nt	3.4%
O=C(NC1CCCCCC1)C(=S)N1CCOCC1	15.8µM*	?	?	?	79.4µM*
Cc1ccc(C(=O)C2=C(O)C(=O)N(CCN3CCOCC3)C2c2ccccn2)o1 (stereo unspecified)	-17.3%	nt	2.24µM*	?	nt
CCN(CC)CCOC(=O)C1(C2CCCCC2)CCCCC1	8.1%	11.3%	33.6µM*!	?	-31.7%
CCOc1cc(C2Nc3cccc4cccc(c34)N2)ccc1O	-12.4%	-34.5%	10µM*	?	-33.1%
COc1ccc(CN2CCN(C(C)C(=O)N(C)Cc3cccc(F)c3)CC2)cc1OC (stereo unspecified)	?	?	2µM*	17.8µM*	4.47µM*
CC(C)(C)c1csc(NC(=O)c2ccc(Br)o2)n1	-10.1%	31.0%	nt	-13.1%	-7.1%
Cc1ccc(Cn2c(/C=C/c3ccco3)nc3ccccc32)cc1	?	11.2%	39.8µM*	?	-0.7%
SMILES	Sfp PPTase inh	HP1b binding inh	G9a inh	BAZ2B inh	JMJD2A Tudor
Nc1nc2c(s1)CCc1ccccc1-2	79.4µM*	-30.6%	10µM*	?	?
O=C(CSCc1ccc(F)cc1)Nc1ccc(F)cc1	4.4%	51.2%	-7.8%	-2.4%	3.1%
Cc1cc(NC(=NC2CC2)c2ccccc2)n(-c2ccccc2)n1	10.7%	-12.6%	?	5.3%	-6.2%
CC1CCN(S(=O)(=O)N2CCCC(C(=O)NCc3ccc(F)cc3)C2)CC1 (stereo unspecified)	5.3%	-19.7%[57 µM]	12.6%	-12.4%	11.2µM*
C=CCn1c(SCC(=O)N2CCCC2)nc2scc(-c3cccs3)c2c1=O	-10.1%	35.8%	-39.9%[59 µM]	-7.0%	-11.1%
CCN1CCN(C(=O)/C(=C/c2ccco2)NC(=O)c2ccccc2)CC1	8.4%	20.8%	?	0.8%	10.9%
Cc1nnc(SC(C)C(=O)N(C)C2CCCCC2)n1N (stereo unspecified)	nt	31.2%	?	-3.1%	-12.1%
COc1ccc(C(=O)N2CCC3(CCN(Cc4nccs4)CC3)CC2)cc1	10.1%	nt	-5.6%[12.7 µM]	nt	nt
